Results filed as inconclusive are left out. Values without a mark were called inactive. Active and inactive are the calls of the source. Calls follow the shape of the dose curve; as a rule, active = well fitted inhibition curve with a large enough effect; inconclusive = small, poorly fitted or top-dose-only effect; inactive = flat fitted curve, though single readings scatter. Where a SMILES comes first, the peptide text is derived from it.
Target: Calcium and integrin-binding protein 1 (Homo sapiens) (UniProt Q99828)
Assay: Primary qHTS for Identification of Calcium Integrin Binding Protein 1 (CIB1) Competitor (AID 1508620);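 also: GST tagged CIB1 binding a fluorescein labelled alphaIIb integrin peptide tracer; top concentration of the series differs between compounds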
Details: CIB1-GST / FITC-alphaIIb peptide fluorescence polarization; series mostly up to 57.7 µM; activity change, negative = inhibition: at the top concentration
How it was run: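 CIB1-GST (1 uM final) and compound incubated 15 min at room temperature before adding FITC-alphaIIb peptide tracer (100 nM final). Competition for binding read by fluorescence polarization (ex 480, em 540) after another 15 min at room temperature.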
% is scaled to controls: 0 for no effect and ±100 for the full control effect.

Chain of Calcium and integrin-binding protein 1 (Homo sapiens) (Q99828 whole entry, looked up): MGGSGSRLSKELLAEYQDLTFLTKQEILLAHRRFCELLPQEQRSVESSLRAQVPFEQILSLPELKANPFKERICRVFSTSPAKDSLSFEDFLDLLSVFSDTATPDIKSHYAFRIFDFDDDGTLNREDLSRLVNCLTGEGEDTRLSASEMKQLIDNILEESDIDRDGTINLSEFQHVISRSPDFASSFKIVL

COc1cc(N2CCC(O)CC2)ccc1Nc1cc(Nc2ccccc2S(=O)(=O)C(C)C)c2cc[nH]c2n1 was tested, and the Potency was “inactive”.
With CNc1nc(Nc2cnn([C@H]3CCN(C4COC4)C[C@@H]3F)c2Cl)ncc1C(F)(F)F the Potency was “inactive”.

In order of falling “activity change, negative = inhibition” value:
1. COc1cc(/C=C/C(=O)OC2CC3CCC2(C)C3(C)C)ccc1O (configuration not stated)  3.12%
2. C=C1C2=CC(O)C(C)C1(C)CC/C(C)=C/CCC1(C)OC1C2=O (configuration not stated)  3.11%
3. CC(=O)[C@@H]1CC[C@]2(C(=O)O)CC[C@]3(C)C(CCC4[C@@]5(C)CC[C@H](O)C(C)(C)C5CC[C@]43C)C12 (some centres not stated)  1.69%
4. CC(/C=C/C1(O)C(C)(C)CC(O)CC1(C)O)OC1OC(CO)C(O)C(O)C1O (configuration not stated)  1.18%
5. CC1CCC2(C)C(CC(O)C(O)C23CO3)C1(C)CCC1=CC(O)OC1=O (configuration not stated)  1.06%
6. O=C1[C@H](O[C@@H]2O[C@H](CO)[C@@H](O)[C@H](O)[C@H]2O)Oc2ccccc2N1O  0.884%
7. C=C(C(=O)OC)C1CCC2(C)C(O[C@@H]3O[C@H](CO)[C@@H](O)[C@H](O)[C@H]3O)CC(=O)C(C)C2C1O (some centres not stated)  0.12%
8. CC(=O)c1c(C)cc(O)cc1O[C@@H]1O[C@H](CO)[C@@H](O)[C@H](O)[C@H]1O  -0.555%
9. C=C1C(=O)OC2CC(C)=C(C(C)CCCO[C@@H]3O[C@H](CO)[C@@H](O)[C@H](O)[C@H]3O)C(O)C12 (some centres not stated)  -0.596%
10. CC12CCC3C(C)(C)C(O)CCC3(C)C1Cc1c(oc(C(=O)O)cc1=O)O2 (configuration not stated)  -1.58%
11. O=C(/C=C/c1ccc(O)c(O)c1)OCc1ccccc1O[C@@H]1O[C@H](CO)[C@@H](O)[C@H](O)[C@H]1O  -2.08%
12. C=C[C@H]1[C@H](O[C@@H]2O[C@H](CO)[C@@H](O)[C@H](O)[C@H]2O)OC=C2C(=O)OCC[C@]21O  -2.19%
13. O=C(O[C@H]1[C@@H]2C=CO[C@@H](O[C@@H]3O[C@H](CO)[C@@H](O)[C@H](O)[C@H]3O)[C@@H]2[C@@]2(CO)O[C@@H]12)c1ccc(O)c(O)c1  -3.44%
14. CCC(C)/C=C(C)/C=C/C1=CC2=C(Cl)C(=O)C(C)(OC(C)=O)C(=O)C2=CN1CCCC(=O)O (configuration not stated)  -8.58%

In order of falling “activity change, negative = inhibition” value:
1. CC1(C)CC[C@]2(C(=O)O[C@@H]3O[C@H](CO)[C@@H](O)[C@H](O)[C@H]3O)CC[C@]3(C)C(=CCC4[C@@]5(C)C[C@@H](O)[C@H](O)[C@@](C)(CO)C5CC[C@]43C)C2C1 (some centres not stated)  1.85% [at 30.2 µM]
2. CO[C@@H]1CC[C@H](OC[C@]2(COC(=O)c3ccc(C)[nH]3)[C@H](OC(C)=O)CC[C@@]3(C)[C@@H]4CC=C(C)[C@@H](C5=C(O)C(=O)OC5O)[C@]4(C)CC[C@@H]32)O[C@H]1C (some centres not stated)  0.213% [at 30.2 µM]
3. C[C@@H](O)[C@H](N)C(=O)N1CCC[C@H]1C(=O)N1CCC[C@H]1C(=O)N[C@H](C(N)=O)[C@@H](C)O (H-TPPT-NH2)  -1.24% [at 30.2 µM]
4. CC(C)CC(=O)OC[C@H]1O[C@@](COC(=O)CC(C)C)(O[C@H]2O[C@H](CO)[C@@H](O)[C@H](O)[C@H]2OC(=O)CC(C)C)[C@@H](OC(=O)CC(C)C)[C@@H]1O  -3.28% [at 30.2 µM]

Compound CC1OC(OC2C(CO)OC(OCC3OC(OC(=O)C45CCC(C)(C)CC4C4=CCC6C7(C)CCC(OC8OC(C(=O)O)C(O)C(OC9OC(CO)C(O)C(O)C9O)C8O)C(C)(C)C7CCC6(C)C4(C)CC5)C(O)C(O)C3O)C(O)C2O)C(O)C(O)C1O (configuration not stated) has an activity change, negative = inhibition of 0.696% [at 12.4 µM].

In order of rising “activity change, negative = inhibition” value:
1. CC1=C2C(=O)C=C(CO)[C@@H]2[C@H]2OC(=O)[C@H](C)[C@@H]2[C@@H](O)C1  -9.66% [at 114 µM]
2. CCC(=O)N[C@@H]1Cc2ccccc2[C@H](c2ccccc2)C1  -7.85% [at 114 µM]
3. c1ccc(Nc2nc3c(s2)CCCc2[nH]ncc2-3)nc1  -7.68% [at 114 µM]
4. CC(C)c1nc(N(C)S(C)(=O)=O)nc(-c2ccc(F)cc2)c1/C=C/[C@@H](O)C[C@@H](O)CC(=O)O  -5.25% [at 114 µM]
5. C=C1C[C@@]23CC[C@@H]4[C@](C)(C(=O)O)CCC[C@@]4(C)C2=CC[C@H]1C3  -4.02% [at 114 µM]
6. COc1ccc2cc(OCC3(C(=O)O)CN(C(=O)c4ccc(F)cc4)C3)ccc2c1  -1.14% [at 114 µM]
7. C=C1CCC[C@]2(C)C[C@]3(O)OC(=O)C(C)=C3C[C@@H]12  0.295% [at 114 µM]
8. C#C[C@]1(O)CC[C@H]2[C@@H]3CCC4=C/C(=N/O)CC[C@@H]4[C@H]3CC[C@@]21CC  0.949% [at 114 µM]
9. CCn1cc(C2=NOC(C(=O)Nc3c(C)n(C)n(-c4ccccc4)c3=O)C2)c(C)n1 (configuration not stated)  1.28% [at 114 µM]
10. Cc1cc(C)cc(NC(=O)Cc2ccc(OC(C)(C)C(=O)O)cc2)c1  3.2% [at 114 µM]
11. O=C(NCC(=O)N1CC[C@H](NC2CCC(O)(c3ccc(-c4ncccn4)cn3)CC2)C1)c1cccc(C(F)(F)F)c1 (some centres not stated)  4.57% [at 114 µM]

Source: PubChem BioAssay (NCATS)
